Here are results for 65 molecules from PubChem BioAssay AID1476 (National Center for Advancing Translational Sciences (NCATS), 2009).

Structures are written as SMILES. The campaign covered roughly 200,000 compounds. About 4,500 (2.2%) were called active. Roughly 12% stayed inconclusive and do not appear here. Only a selection was taken, and actives are over-represented in it overall. Unmarked numbers belong to inactive results. Calls come from the whole dose curve; as a rule, active = well fitted inhibition curve with a large enough effect; inconclusive = small, poorly fitted or top-dose-only effect, or effect the other way; inactive = flat fitted curve, though single readings scatter.
Potency is the fitted concentration of half-maximal effect.

Sequence of Cruzipain (Trypanosoma cruzi) (P25779 123-467 limits assumed): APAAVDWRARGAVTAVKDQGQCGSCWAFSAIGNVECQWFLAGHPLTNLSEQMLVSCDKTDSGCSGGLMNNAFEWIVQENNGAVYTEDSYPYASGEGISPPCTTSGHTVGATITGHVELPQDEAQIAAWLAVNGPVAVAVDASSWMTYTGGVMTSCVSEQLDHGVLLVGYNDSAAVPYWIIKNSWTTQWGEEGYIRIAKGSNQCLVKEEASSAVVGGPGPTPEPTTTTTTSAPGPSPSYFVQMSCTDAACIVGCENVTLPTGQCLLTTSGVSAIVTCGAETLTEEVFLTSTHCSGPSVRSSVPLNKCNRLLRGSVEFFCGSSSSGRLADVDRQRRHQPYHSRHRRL

In the assay the target is Cruzipain (Trypanosoma cruzi) (UniProt P25779). Nature of the assay: qHTS Assay for Promiscuous and Specific Inhibitors of Cruzain (without detergent).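 For max response, negative = inhibition: plate controls were enzyme without inhibitor for no effect and buffer without enzyme for full effect.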 Note: nearly all actives have a fitted effect of over 40% in size. The conditions noted are these: purified cruzain, Z-FR-AMC fluorescence, no detergent. The procedure, abridged:
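Purified cruzain at 1.5 nM, pre-incubated 15 min with compound at room temperature in 100 mM sodium acetate pH 5.5, 5 mM DTT, 0.00005% Triton X-100. Reaction started with 2 uM Z-FR-AMC; AMC fluorescence increase over 60 s gives rate.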
Background: qHTS replaces the single test concentration by a dilution series.
With `O=C(NC1=NCCS1)[C@H](Cc1ccccc1)N1C(=O)c2ccccc2C1=O`, the max response, negative = inhibition was -18.4%.

With `O=C(CN(c1ccc2c(c1)OCCO2)S(=O)(=O)c1ccccc1)Nc1ccc2c(c1)OCO2`, the Potency was 12.6 µM (active). On to `Cc1nc2cnc(Nc3ccccc3)nc2n(Cc2ccc(F)cc2)c1=O`, for which the max response, negative = inhibition was -10.9%.

Consider `COCCNC(=O)c1ccc2c(c1)N(Cc1cccc(Cl)c1)C(=O)c1ccccc1S2(=O)=O`, for which the max response, negative = inhibition is 9.95%. Same read-out and setting: for `COc1ccc(C2=NS(=O)(=O)N(C)C(C(=O)NC(C)c3ccccc3)=C2)cc1` (stereo not given) the value was -27.6%. Same read-out and setting: for `O=C(Nc1ccccc1)c1nnsc1S(=O)(=O)c1ccc(Cl)cc1` the value was -8.46%. As for `COCCNC(=O)c1ccc2c(c1)N=C(C)c1cc(C)ccc1S2`, the max response, negative = inhibition was 12.7%. The same measure, in the same setting: for `O=C(Cc1ccc(Cl)cc1)NCC(c1cccs1)S(=O)(=O)c1ccc(Cl)cc1` (stereo not given) the value was 1.56%; for `O=C(CC1(O)C(=O)N(CN2CCOCC2)c2ccccc21)c1ccccc1` (stereo not given), 2.42%.

`Cc1ccc(NC(=S)NC(=O)/C=C/c2ccc(Cl)cc2)cc1`: the Potency was 10 µM (active). For `O=C(/C=C/c1ccccc1)Nc1nnc(SCC(=O)c2ccc3ccccc3c2)s1`, the Potency was 6.31 µM (active). The same measure, in the same setting: for `COc1ccc(C(=O)Nc2nc(-c3ccc(OC)cc3)c(-c3ccc([N+](=O)[O-])cc3)s2)cc1` the value was 7.94 µM (active). `CCNC(=S)N(CCc1c(C)[nH]c2ccc(C)cc12)Cc1ccco1`: the max response, negative = inhibition was -13.2%. Turning to `COc1ccc(C(=O)c2c(C)oc3cc([N+](=O)[O-])c(O)c([N+](=O)[O-])c23)cc1`, the max response, negative = inhibition is -3.8%. As to `Cc1ccc(Cl)cc1NC(=O)NC1COc2ccccc2C1` (stereo not given), the max response, negative = inhibition is -7.18%.

For `CCOc1ccc(N(CC)S(=O)(=O)N2CCCC(C(=O)NCc3ccc(Cl)cc3)C2)cc1` (stereo not given), the max response, negative = inhibition is 19.9%.

As to `CCC(C)Nc1oc(-c2ccc(COc3ccc(Cl)cc3)o2)nc1C#N` (stereo not given), the max response, negative = inhibition was 2.48%. For `Cc1ccc(-c2csc(NC(=O)c3cccs3)n2)cc1`, the max response, negative = inhibition is 7.26%.

As for `Cc1cc(C)cc(NC(=O)CCCc2nc(-c3ccccc3Cl)no2)c1`, the max response, negative = inhibition was -8.67%. Take `COc1ccccc1CNC(=O)NCc1noc2ccc(C)cc12`: the max response, negative = inhibition was -3.84%.

For the molecule `Cc1ccccc1NC(=O)c1ccc(COc2ccc3c(C)cc(=O)oc3c2)cc1`, the Potency is 10 µM (active). For the molecule `COc1ccc(CCC(=O)NCCc2csc(-c3ccc(Cl)cc3)n2)cc1`, the max response, negative = inhibition is 28.2%.

For `O=C(Nc1ccc2c(c1)CCC2)c1cccc(S(=O)(=O)N2CCN(c3ccc(F)cc3)CC2)c1`, the Potency was 20 µM (active). For `CCOc1cccc(C(=O)Nc2nnc(-c3cccs3)s2)c1`, the Potency is 15.8 µM (active).

Take `CCCOC(=O)c1cc2ccccc2oc1=O`: the max response, negative = inhibition was -4.88%. The same measure, in the same setting: for `CCc1nnc(NC(=O)CSc2nnc(Cc3ccccc3)n2-c2ccc(OC)cc2)s1` the value was -3.04%. Regarding `Cc1cc2c(c(=O)n1Cc1ccco1)C(c1ccccc1)C(C#N)=C(N)O2` (stereo not given), the max response, negative = inhibition is -4.14%.

Regarding `CC(C)(C)C1C/C(=C/c2ccco2)C(=O)/C(=C/c2ccco2)C1` (stereo not given), the max response, negative = inhibition is 22.8%. Still for that read-out and setting: for `COc1cc2c(cc1OC)C(Nc1ccc(S(N)(=O)=O)cc1)=NC(C)(C)C2` the value was 5.29%; for `CCOC(=O)C1CCN(C(=O)CSc2c3c(nc4ccc(Cl)cc24)CCCC3)CC1`, -19.6%. Take `COc1ccc(OC)c2sc(N3CCN(C(=O)C4COc5ccccc5O4)CC3)nc12` (stereo not given): the max response, negative = inhibition is -0.959%. Take `Cc1ccc(C(=O)Oc2coc(CSc3nnc(NC(=O)c4cccs4)s3)cc2=O)cc1C`: the Potency is 25.1 µM (active). Consider `COc1ccc(C)cc1Nc1nc(-c2c(C)[nH]c3ccccc23)cs1`, for which the Potency is 25.1 µM (active). Consider `COc1ccccc1Nc1c2c(nc3ccc(NC(=O)/C=C/c4cc(OC)c(OC)c(OC)c4)cc13)CCCC2`, for which the max response, negative = inhibition is -4.58%.

`Brc1ccc(/C=N/N2CCN(C3c4ccccc4-c4ccccc43)CC2)s1`: the Potency is 12.6 µM (active). Regarding `CCCCN(C)CCCNC(=O)CN1N=C(c2ccc(OC)cc2)CCC1=O`, the max response, negative = inhibition was 2.7%. Regarding `CCOC(=O)c1c(NC(=O)c2cccs2)sc(C)c1C`, the max response, negative = inhibition was 6.07%. Same read-out and setting: for `Cc1ccccc1CNC(=O)C1CCCN(S(=O)(=O)N(C)c2ccc(F)cc2)C1` (stereo not given) the value was 7.13%; for `CCC(=O)N1CCc2cc(Br)cc(S(=O)(=O)Nc3ccc(C)cc3C)c21`, -1.34%. For `CCC(C)(C)n1nnnc1C(c1ccccc1OC)N1CCSCC1` (stereo not given), the max response, negative = inhibition is 1.47%. Turning to `Cc1ccc(S(=O)(=O)N2CCC(C(=O)Nc3cc(C)ccc3C)CC2)cc1`, the max response, negative = inhibition is 10.8%. For the molecule `Cc1ccc(OCCSc2nc(-c3cccs3)nc3cc(=O)[nH]n23)cc1Cl`, the max response, negative = inhibition was 3.5%.

For the molecule `COCCn1c(SCC(=O)Nc2ccc3c(c2)CCC3)nc2ccccc2c1=O`, the max response, negative = inhibition is 7.57%.

As to `CCC1=Nc2cc(C(=O)NCC(C)c3ccccc3)ccc2Sc2ccc(C)cc21` (stereo not given), the Potency was 12.6 µM (active).

In the case of `COC(=O)c1sccc1NC(=O)c1cc(OC)c(OC)c(OC)c1`, the max response, negative = inhibition was 13.7%. With `O=C(NCCN1CCOCC1)[C@H](Cc1ccccc1)N1C(=O)c2ccccc2C1=O`, the max response, negative = inhibition was -6.89%. As to `COC(=O)c1cc(NC(=O)c2sc3ccccc3c2Cl)cc(C(=O)OC)c1`, the max response, negative = inhibition was -7.2%. For the molecule `CC(=O)c1cccc(NC(=O)c2nc(-c3ccccc3)n(-c3cccc(C)c3)n2)c1`, the max response, negative = inhibition was -26.5%.

Turning to `Cc1ccc2c(=O)cc(C(=O)Nc3sc4c(c3C(=O)NCc3cccnc3)CCCC4)oc2c1`, the max response, negative = inhibition was -7.89%. For the molecule `CSc1ccc(CCNC(=O)C2CCN(c3nnc(-n4cccc4)s3)CC2)cc1`, the Potency is 31.6 µM (active). Consider `COc1cccc(OCCn2c(-c3ccc(Br)cc3)nc3ccccc3c2=O)c1`, for which the max response, negative = inhibition is -14.8%.

For `CCn1c(C(=O)Nc2cc(Cl)ccc2C)cc2sc(Cl)cc21`, the max response, negative = inhibition was 4.79%. With `O=C(Nc1cccc([N+](=O)[O-])c1)c1ccc2c(c1)OCO2`, the max response, negative = inhibition was 4.82%.

`C=CCCC(=O)Nc1nc(C)c(-c2csc(Nc3ccc(Cl)cc3)n2)s1`: the Potency was 12.6 µM (active). With `CCOC(=O)c1ccc(-c2ccc(/C=C(\C#N)C(=O)Nc3ccc(OCC)cc3)o2)cc1`, the max response, negative = inhibition is -8.32%.

In the case of `COc1cccc(Cn2c(SCc3ccc(C(=O)N4CCC(C)CC4)cc3)nc3ccncc32)c1`, the max response, negative = inhibition was 6.55%. Same read-out and setting: for `COC(=O)c1ccc(C2NC(=O)NC(C)=C2C(=O)N(C)C)cc1` (stereo not given) the value was -7.98%; for `COC(=O)c1ccc(NC(=O)CSc2n[nH]c(-c3ccccc3)n2)cc1`, -7.41%. Regarding `Cc1ccc(N2CCN(C(=O)CCc3c(C)nc4c(c3C)c(=O)n(C)c(=O)n4C)CC2)c(C)c1`, the max response, negative = inhibition was 6.51%.

Regarding `COc1cccc(-c2cc(C(=O)N/N=C/c3ccc(OC)c(COC(C)=O)c3)c3ccccc3n2)c1`, the max response, negative = inhibition is -16%.

Take `C=CCNC(=S)N/N=C/c1ccc(OCc2ccccc2)cc1`: the max response, negative = inhibition is -2.25%. For `COc1ccc(NS(=O)(=O)c2cc3c4c(c2)CC(=O)N4CCC3)cc1Cl`, the max response, negative = inhibition is -28.2%.

In the case of `Clc1ccc(-c2nnc(SCc3nc4ccccc4s3)o2)cc1`, the max response, negative = inhibition was -6.5%. Consider `CC(=O)Nc1cccc(NC(=O)c2c(-c3ccccc3)noc2C)c1`, for which the max response, negative = inhibition was 2.43%. `O=c1nc2s/c(=C\c3ccco3)c(=O)n2nc1Cc1ccccc1`: the Potency was 25.1 µM (active).
